Experimental data reported in ChEMBL document CHEMBL3988442, “University of Dundee, Small-Polar-MMV Screening Library” (2021).
The whole screen tested about 48,000 compounds, of which about 13,000 (27%) showed an effect of 50% or more. This is one part of the list.

tested on: Wolbachia pipientis; assay: Anti-Wolbachia Cell-Based Screen; type: functional; set-up: scale not given: in the data most compounds retested in dose-response had high values; settings: 5 µM

SMILES	Percent Effect [%]
COc1cccc(COCC(=O)N2CCCC(n3ccnc3)C2)c1 (stereo not drawn)	-0.4033
CCn1c(=O)n(Cc2nc(C3CC3)no2)c2ccccc21	-1.691
CN1CCCN(C[C@H]2C[C@H](CO)CN(Cc3cccnc3N)C2)CC1	-5.741
CSCc1noc(C2CCC(=O)N(CCc3ccccc3)C2)n1 (stereo not drawn)	-4.988
Cc1noc(C)c1CS(=O)(=O)Cc1nc(C2CC2)no1	-5.953
CN(C)C[C@@H]1CN(C(=O)c2cc(-c3ccccc3)n[nH]2)C[C@@H]1CO	104.8
CCOCC(=O)Nc1cc(-c2cccc(F)c2F)n[nH]1	91.5
COCCCNC(=O)NCc1nc(C)c(C)o1	1.858
CC(=O)NC(C)C1=CCCN(Cc2ccc(C(=O)O)cc2)C1 (stereo not drawn)	-17.16
COCc1nccc(C2CCCN(Cc3cccc(F)c3)C2)n1 (stereo not drawn)	-13.68
CC(C)(C)CC(=O)NS(=O)(=O)c1ccc(C#N)cc1C(F)(F)F	82.77
CC1CN(C(=O)NCc2cnn(-c3ccc(F)cc3F)c2)CCO1 (stereo not drawn)	-3.691
O=C1CCN(C(=O)CCc2ccc(Cl)cc2Cl)CCN1	106.4
CS(=O)(=O)N1CCN(C(=O)Cn2ccc3c(Cl)cccc32)CC1	10.52
Cc1cc(NCc2ccc(N3CCNC(=O)C3)cc2)nc(C)n1	3.077
Cc1csc(CN(CC2CCCO2)C(=O)c2cccnc2C)n1 (stereo not drawn)	-5.515
c1ccc(-c2nnc(CN3C[C@@H]4CC[C@H](C3)N(CC3CCC3)C4)o2)cc1	0.05664
O=C(Nc1cc(C(F)(F)F)c[nH]c1=O)N1CCSCC1	108.7
CCNc1nc(-c2cccnc2)c(-c2ccnc(N3CCCC3)n2)s1	59.83
Fc1cnc(N2C[C@@H]3COC[C@]3(COc3ccccn3)C2)nc1.O=C(O)C(F)(F)F.O=C(O)C(F)(F)F	104.4
Cc1ccc(-c2ccc(C(=O)NCCC(=O)N(C)C)c(F)c2)cc1	-15.57
Cc1ccc(C(=O)N2C[C@@H]3CC[C@H](C2)N(Cc2ccccc2)C3)cn1	101.3
CCNc1ccnc(N2Cc3cnc(CC(C)C)nc3C2)n1	8.628

SMILES	Percent Effect [%]
CC(C)(C)c1cn2nc(N3CCCCC3Cn3cncn3)sc2n1 (stereo not drawn)	11.04
CCc1nc(C2CCCN2C(=O)CCNS(C)(=O)=O)no1 (stereo not drawn)	1.725
O=C(CNC1CCc2ncnn2C1)N(Cc1cccs1)C1CC1 (stereo not drawn)	0.7257
CN(C)S(=O)(=O)N1CCCCC1CCc1ccc(O)cc1 (stereo not drawn)	3.428
COc1ccc(CN2CC[C@@]3(O)CCCC[C@H]3C2)cc1C(=O)O	-6.5
CC(C)N(Cc1ccc(C#N)cc1)C(=O)Nc1ccncc1	-13.59
CCCS(=O)(=O)c1ccc(N2CCC(Cc3ccccc3)CC2)nn1	21.52
CC(C)NC(=O)c1ccc2c(c1)C(c1nc[nH]n1)CN2C (stereo not drawn)	-2.409
Cc1cnc(N2CCN(C)CC2)nc1-c1ccnn1C	-36.32
COC(=O)c1cccc(S(=O)(=O)NC(=O)c2cccc(OC)c2OC)c1	4.901
CCc1cc(N2CCC(n3cc(C(=O)NC4CC4)nn3)CC2)ncn1	-11.68
CC(C)N1CCOC(CC(=O)N2CCCN(c3ccc(F)cc3)CC2)C1 (stereo not drawn)	103.5
COc1ccc(C)cc1CNC(=O)C1=NN(c2ccccc2)C(=O)CN1	14.16
CN(C)S(=O)(=O)N1CC[C@]2(O)CCN(CCCc3cccnc3)C[C@@H]2C1	99.63
CCc1ccc2nc(C)cc(C(=O)N[C@@H]3C[C@@H](CO)N(C)C3)c2c1	90.46
O=C(O)C(F)(F)F.O=S(=O)(c1cccs1)N1CCCn2nnc(CN3CCCCC3)c2C1	-14.53
Cc1cnn(-c2ccc(S(=O)(=O)N(C)CC(F)F)cc2F)c1	2.178
CCc1nc(CN(C(C)=O)C2CCN(Cc3cnc(C)cn3)C2)no1 (stereo not drawn)	-6.946
COCC(=O)NC[C@H]1OC[C@@H](NC2CCC(F)(F)CC2)[C@@H]1O	-6.952
COCc1cnc2n1CCN(Cc1cccnc1)C2C.O=C(O)C(F)(F)F.O=C(O)C(F)(F)F (stereo not drawn)	-12.59
CC(=O)N1Cc2ccccc2C[C@H]1C(=O)N(C)CCc1ccccn1	-17.28
NS(=O)(=O)N1CCc2ccc(NC(=O)Cc3ccccc3F)cc21	-18.89
COC1CCCN(C(=O)NCC(C)(C)SC)C1 (stereo not drawn)	-6.562

SMILES	Percent Effect [%]
CCCN(Cc1ccccc1)Cn1nc(C)c2c(C)onc2c1=O	10.45
O=C(CN1CCN(c2ncnc3cccc(F)c23)CC1)N1CCCC1	6.401
CC(=O)N1CC[C@H](c2nc3cc(F)ccc3o2)C1	5.323
CCN(Cc1ncc(C(C)(C)C)o1)Cc1ccccc1C	-27.71
CSCc1cc(F)ccc1CNCc1cccc(O)c1	105.8
Cn1ccnc1CN(CCO)Cc1ccc(C(F)(F)F)cc1	-12.47
CCOCc1cncc2c1CCN(S(=O)(=O)c1ccc(C)cc1)C2	7.269
CCNC(=O)[C@@H]1C[C@H](N)CN1Cc1ccc(Sc2ccc(C)cc2)o1	11.39
Cn1cc(NC(=O)c2cccc(C(F)(F)F)c2)c(=O)n(C)c1=O	-3.646
Cc1nc(CN2CCCC2Cn2cncn2)nc2ccccc12 (stereo not drawn)	12.85
Cc1ccc(-n2cc(C(=O)N3CCn4c(C)nnc4C3)nn2)cc1	111.3
O=C1CCNc2ncc(-c3ccccc3Cl)cc2CN1C1CC1	75.8
CC1c2ncc(COc3cccnc3)n2CCN1Cc1ccco1 (stereo not drawn)	103.4
O=C(CN1CC(c2nc(C3CC3)no2)C1)NCC1CCCO1.O=C(O)C(=O)O (stereo not drawn)	11.2
O=C(O)C(F)(F)F.O=c1cccnn1CC1CN(Cc2ccsc2)Cc2nccn2C1 (stereo not drawn)	13.39
CCOC1CC2(CCN(C(C)=O)CC2)c2cc(F)ccc21 (stereo not drawn)	-13.1
C=C(C)COc1ccccc1NC(=O)NC1CCOCC1	-8.907
c1cnc(N2CCOCC3(CCN(c4cnccn4)CC3)C2)nc1	-29.45
COc1ccc(CN(C(=O)C2CCOCC2)c2ccncc2)cc1	-12.74
Fc1ccc(C2(NCc3ccccc3)CCOCC2)cc1	-10.48
Cc1cc(C(=O)NCCN2CCCCC2)nn1C(C)(C)C	88.73
O=C1N(c2ccc(Br)cc2)Cc2n[nH]c(=O)n21	-3.118
